In general, inhibition refers to the relative decrease from the control value, in per cent.

Structures are written as SMILES. The campaign covered roughly 290,000 compounds. About 3,000 (1%) were called active. Rule as the data show it: active = inhibition mostly above about 36% (no sharp cut-off); inactive = mostly below about 34%. Many of the other results were omitted from the sample, so actives are more common in it than they were.

A short description of this test: inhibition of NOD1-driven NF-kB reporter – cell-based, luminescence, uHTS, primary screen (AID 1578).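 Also: HEK-293T reporter cells stimulated with the NOD1 agonist gamma-tri-DAP.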 Conditions: NOD1-driven NF-kB luciferase reporter cells, at 4 µM, active compounds read high. (In a reporter assay the amount or activity of a reporter protein is the signal.)
With `c1ccc(-c2noc(-c3ccc4c(c3)OCO4)n2)cc1`, the inhibition is -47.3% (inactive). The same measure for `O=C(CNS(=O)(=O)c1ccccc1)NCC(=O)OCc1ccc(Cl)cc1`: -12.2% (inactive); for `Cc1ccccc1CN1CCC(Oc2ccc(C(=O)NCc3ccccn3)cc2)CC1`: 17% (inactive); for `O=C(Cn1c(=O)[nH]c2ccccc2c1=O)Nc1cccnc1`: -10.3% (inactive). As for `Cc1ccc(S(=O)(=O)N(C)C)cc1NC(=O)C1CCCC1`, the figure is 18.4% (inactive).

Turning to `O=C1/C(=C/c2cccnc2)CCc2c1[nH]c1ccccc21`, the inhibition was 82% (active). As for `OCc1nnn(-c2ccccc2)c1CO`, the figure is -4.1% (inactive); as for `COc1cc(OC)cc(C(=O)NNC(=S)NC2CC2)c1`, -35.8% (inactive); as for `CCSC1=C(C#N)C2(CCCCC2)C(C#N)C(=O)N1` (centres undefined), -3.2% (inactive). The same measure for `Cc1ccc(C(=O)Nc2cccc(C(=O)O)c2)cc1`: 73.3% (active); for `Cc1ccccc1C(=O)c1c[nH]c(C(=O)NCc2cccs2)c1`: 2.5% (inactive); for `c1ccc2c(c1)CCN(c1ncnc3c1[nH]c1ccccc13)C2`: 81.6% (inactive). The same measure for `Cc1ccc(CSc2nccc(-c3c(C)nc4ccccn34)n2)cc1`: 27% (inactive); for `Cc1ccc(Cn2c3ccccc3c3cn[nH]c(=O)c32)cc1`: 59.1% (active).

On to `CCCCNC(=O)Cn1c(-c2ccc(OC)cc2)noc1=O`, for which the inhibition was -2.3% (inactive). The same measure for `COc1ccc(N2CC(C(=O)Nc3nnc(SCc4cccnc4)s3)CC2=O)cc1` (centres undefined): -15.4% (inactive); for `COc1ccc(C(=O)Nc2cc(OC)c(Cl)cc2OC)cc1`: -33.1% (inactive). As to `CCOc1ccc(-n2c(-c3ccccc3)nnc2-c2ccccc2)cc1`, the inhibition was 8.2% (inactive). As for `Cn1cc([N+](=O)[O-])c(C(=O)Nc2nccs2)n1`, the figure is -14.6% (inactive); as for `CC(=O)NC1(c2ccccc2)CCN(c2cc(C)nc(-c3ccccc3)n2)CC1`, 52.2% (active). The same measure for `COc1ccccc1NC(=S)N(CCN1CCOCC1)Cc1ccccc1F`: -31.9% (inactive). Take `Cc1noc(C(=O)NCc2ccco2)c1Cl`: the inhibition was -14.8% (inactive). As for `CCCc1ccc(S(=O)(=O)NCC2CCCN2CC)cc1` (centres undefined), the figure is -7.8% (inactive); as for `C=CCSc1nc2sc3c(c2c(=O)[nH]1)CC(C)(CC)OC3` (centres undefined), -17.8% (inactive). For `C=CCn1c(COc2ccccc2)nnc1SCC(=O)N/N=C/c1cc(Cl)ccc1O`, the inhibition was 39.9% (active). As for `COc1cccc(CN2CCCC(C(=O)c3ccc4c(c3)OCO4)C2)c1O` (centres undefined), the figure is -27.5% (inactive).

In the case of `COCCCNC(=S)Nc1ccccc1C`, the inhibition is -13.2% (inactive). The same measure for `O=C(OCc1nc2ccccc2s1)c1ccc([N+](=O)[O-])o1`: -43.7% (inactive); for `CCCCCCNc1c([N+](=O)[O-])c(=O)sc2ccccc12`: 71% (active). Consider `CC1(C)CC(=O)C=C(NC2=CC3OC(c4ccccc4)OCC3OC2=O)C1` (centres undefined), for which the inhibition was 61.7% (active). For the molecule `O=C(O)c1cccc(N/N=C/c2ccc(F)c(F)c2)c1`, the inhibition was -12.4% (inactive).

For `CCN(CC(=O)Nc1ccc(NC(C)=O)cc1)C(=O)/C=C/c1cn(-c2ccccc2)nc1-c1ccc(C)cc1`, the inhibition was 15.8% (inactive). The same measure for `COc1ccc(CNCc2cccc(Oc3ccccc3)c2)cc1`: 65.8% (active). As for `COc1ccccc1N1CCN(C(=O)C(C)N(c2ccc(C)cc2)S(C)(=O)=O)CC1` (centres undefined), the figure is -7.9% (inactive); as for `CCCCNC(=S)Nc1ccccc1Cc1ccccc1`, -3.1% (inactive). The same measure for `Cc1ccc(OCC(O)CNC2CCCC2)c(C)c1` (centres undefined): 0% (inactive); for `CC[n+]1c(/C=C2/C=C(C)CC(C)(C)C2)sc2ccc(OC)cc21`: 77.4% (active).

Consider `O=C(Cn1c(=O)oc2cc(S(=O)(=O)N3CCCC3)ccc21)Nc1ccc(C(F)(F)F)cc1`, for which the inhibition was 8.8% (inactive). The same measure for `C=C(CO)C1Cc2cc(C(C)=O)ccc2O1` (centres undefined): -3.8% (inactive). For `CCOc1cc(C(=O)Nc2ccc([N+](=O)[O-])cn2)cc(OCC)c1OCC`, the inhibition was -21.2% (inactive). In the case of `O=C(CCCN1C(=O)/C(=C\c2cccs2)SC1=S)Nc1ccccn1`, the inhibition was 4.3% (inactive). The same measure for `CCCCCCc1cc2cc(C(=O)Nc3ccccc3)c(=O)oc2cc1O`: 34.1% (inactive).

Turning to `COc1cccc(CNCc2ccc(OC)cc2OC)c1`, the inhibition was 3.1% (inactive).

Regarding `CCOCCCNC(=S)N1CCN(CC)CC1`, the inhibition was -22.2% (inactive). The same measure for `Nc1c(N2CCCCC2)c2ccccc2oc1=O`: -15% (inactive); for `COc1ccc(C2NC(=S)NC(O)(C(F)(F)F)C2C(=O)c2cccs2)cc1` (centres undefined): -33.8% (inactive); for `O=C(O)COc1ccc(Br)cc1C(c1c(C(=O)O)[nH]c2ccccc12)c1c(C(=O)O)[nH]c2ccccc12`: -18.7% (inactive). The same measure for `O=C(O)c1ccc(C=C(c2nc3ccccc3s2)c2nc3ccccc3s2)cc1`: 63.5% (active). For `Cc1ccccc1S(=O)(=O)Cc1ccc(C(=O)N2CCN(c3ccccc3F)CC2)o1`, the inhibition was 21.3% (inactive). For the molecule `CC(=O)c1cnc(Oc2cc(Cl)ccc2Cl)nc1C`, the inhibition is -14.2% (inactive). As for `CN1C(=O)/C(=C/c2cccc(Cl)c2)Sc2ccc(C(=O)NCc3cccnc3)cc21`, the figure is 4.4% (inactive); as for `Cc1ccsc1/C=N\NC(=O)Cn1nnc2ccccc21`, -9.3% (inactive); as for `Cc1ccc(N/N=C(\C#N)C(=O)c2ccsc2)cc1`, -5.4% (inactive).

For `COc1ccc(NC(=O)Nc2cccc3ccccc23)c(OC)c1`, the inhibition is 19.9% (inactive). Take `COC(=O)C(Cc1c[nH]c2ccccc12)NC(=O)CNC(C)=O` (centres undefined): the inhibition was 6.8% (inactive). The same measure for `O=C(CCl)N(c1ccccc1)C1CCS(=O)(=O)C1` (centres undefined): 93.2% (active); for `O=C(NCc1ccc(F)cc1)N1CCN(S(=O)(=O)c2ccccc2F)CC1`: -20.3% (inactive). As for `Cc1csc(CN(C)C(=O)CC2C(=O)NCCN2Cc2ccc(F)cc2Cl)n1` (centres undefined), the figure is -11.4% (inactive); as for `N#Cc1nc(Cc2ccccc2)oc1NCc1ccccc1`, -5.9% (inactive). As for `CC(O)[C@H]1CNC(=O)C(=O)N1CCCCC1CCCCC1` (some centres undefined), the figure is -9.4% (inactive); as for `O=C(Nc1ccccc1)c1c(F)cccc1F`, -2.4% (inactive). In the case of `COc1ccccc1S(=O)(=O)Nc1cc(S(=O)(=O)N2CCCCC2)ccc1N1CCOCC1`, the inhibition is -35.7% (inactive). The same measure for `CCOC(=O)c1sc(N(Cc2ccccc2)C(=O)CCl)nc1C`: 28.7% (active); for `CC(C)c1nc2sc3c(NCc4ccco4)ncnc3c2c2c1COC(C)(C)C2`: 64% (active); for `Cc1nc2cc(NC(=O)Nc3cccc4ccccc34)ccc2n1C`: -27.6% (inactive). As for `Cc1ccc(S(=O)(=O)N(C)c2ccc(OC(=O)c3ccc(=O)[nH]c3)cc2)cc1`, the figure is 5.9% (inactive); as for `Cc1cc(C(=O)O/N=C(\N)c2ccc(C(C)(C)C)cc2)no1`, -2.5% (inactive). As for `Cn1c2c(c(=O)n(C)c1=O)C(CC(=O)Nc1ccccc1)C(=O)N2` (centres undefined), the figure is -23.5% (inactive); as for `c1ccc(CN2C3=NCCCN3c3ccccc32)cc1`, -21.5% (inactive). Take `CCN1C(=O)CS/C1=N\S(=O)(=O)c1ccccc1`: the inhibition was 4.8% (inactive). As for `Cc1cc(C)cc(NC(=O)COc2ccc(C(=S)N3CCOCC3)cc2)c1`, the figure is -14.5% (inactive). The same measure for `Cc1cccc(NC(=O)CCCN2C(=O)C(c3ccccc3)Oc3cccnc32)c1C` (centres undefined): 42.2% (active); for `O/N=C/c1cccc[n+]1CCCCCC[n+]1ccccc1/C=N/O`: 27.1% (inactive); for `CCC(=O)NCCc1nc2cc(NC(=O)COc3ccccc3)ccc2n1C`: -21.6% (inactive).

For `COc1ccc(C(C)=O)cc1CC(=O)Nc1ccccc1-c1ccccc1`, the inhibition was -4.6% (inactive). Regarding `COc1ccc(-c2c3c(cc(C)[n+]2[O-])oc2ccc(OC)cc23)cc1`, the inhibition is -20% (inactive).

Take `Cc1ccc(/C=N/N(C)C2=NS(=O)(=O)c3ccccc32)cc1`: the inhibition is 5% (inactive).

Take `O=C(OCCN1CCCCC1)c1cccc(F)c1`: the inhibition is -21.9% (inactive). On to `CCn1c(SCC(=O)N/N=C/c2ccccc2OCC(=O)O)nnc1-c1ccccc1`, for which the inhibition was -7.7% (inactive). As for `Cc1ccnc(N2CCN(C(=O)CSc3nc4ccccc4nc3N3CCC(C)CC3)CC2)c1`, the figure is 3.8% (inactive); as for `CCCCn1c(O)c(N=NC(=O)c2ccncc2)c2cc(Br)ccc21`, 46.8% (inactive); as for `O=C(NCCc1csc(-c2ccccc2)n1)c1ccccc1F`, 28.3% (active). As for `C=CCn1c(SCCOc2ccc(OC)cc2)nnc1C(C)NC(=O)c1ccc(OC)cc1` (centres undefined), the inhibition is 5.8% (inactive). The same measure for `COC(=O)C1Cc2ccccc2CN1C(=O)CCl` (centres undefined): 39.2% (inactive); for `CC(C)N1CCN(Cc2nc(-c3ccccc3)cs2)CC1CCO` (centres undefined): -44.6% (inactive); for `Cc1sc2nc(CSCC(=O)N(CCC#N)c3ccccc3)[nH]c(=O)c2c1C`: -2.8% (inactive). `CC(C)c1cc(NC(=O)CSc2nnc(-c3ccccc3F)n2C)on1`: the inhibition is 18.2% (inactive). The same measure for `Cc1cccc(NC(=O)Cn2c(O)c(N=NC(N)=S)c3ccccc32)c1`: -3.4% (inactive); for `Cc1cc(C)cc(C(=O)NCC(=O)NCc2ccc(S(N)(=O)=O)cc2)c1`: -5.1% (inactive). The same measure for `CN1Cc2c(N3CCOCC3)nc3sc(C#N)c(N)c3c2CC1(C)C`: -1.3% (inactive); for `CC1=C(C)C(=O)C(N2CCOCC2)=CC1=O`: -11.2% (inactive). As for `Nc1cccc(C(=O)OCC(=O)Nc2cccc3c2C(=O)c2ccccc2C3=O)c1`, the figure is -3.2% (inactive).

With `CCCC(=O)C1=C(O)C(C(=O)OC)C(C)(C)CC1=NC` (centres undefined), the inhibition is 11.5% (inactive). Regarding `COc1ccc(CNC(=O)c2cc3cccc(OC)c3oc2=N)cc1`, the inhibition is 4.1% (inactive). For `CC(C)(C)c1cc(C(=S)N2CCN(CCO)CC2)cc(C(C)(C)C)c1O`, the inhibition was 11.9% (inactive). As for `O=C1c2ccccc2-c2onc3c(Oc4ccccc4)cc(O)c1c23`, the figure is -15.3% (inactive); as for `O=C(NCCCN1CCCC1=O)[C@H](CSCc1ccccc1)N1Cc2ccccc2C1=O`, 1.9% (inactive). The same measure for `CCCCCCCCCCCC(=O)NC(C(=O)O)C(O)c1ccccc1` (centres undefined): 55.2% (active); for `COC(=O)C1=C(C)Nc2c(c(=O)n(C)c(=O)n2C)C1c1ccc(C)cc1` (centres undefined): -27.5% (inactive).
